The campaign covered roughly 5,500 compounds. About 2,000 (36%) were called active. About 18% were inconclusive and are not listed. No stated cut-off is given here; in the data, active means normalized growth mostly below about 0.91 (no sharp cut-off); inconclusive means no clear call, values can overlap the other calls; inactive means mostly above about 0.92. Some of the results follow.
Assay: chemical genetic growth profiling, strain panel (AID 1159580);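 further: tested at 20 µM; growth read once vehicle control cultures reached saturation at 30 °C; 1 = growth at the plate median or of vehicle wells; lower values mean less growth of the strain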
Conditions: growth OD

Measured: normalized growth

CCOC(=O)[C@H](CCc1ccccc1)N[C@@H](C)C(=O)N1CCC[C@H]1C(=O)O
inactive: S. cerevisiae deletion strains, locus YJR075W, strain HOC1, hits give low values 1.01 | S. cerevisiae deletion strains, locus YKL009W, strain mrt4, hits give low values 1.04 | S. cerevisiae deletion strains, locus YKL068W, hits give low values 0.998 | S. cerevisiae deletion strains, locus YKL085W, strain MDH1 (second series), hits give low values 1 | S. cerevisiae deletion strains, locus YKL085W, strain MDH1, hits give low values 1 | S. cerevisiae deletion strains, locus YKL160W, strain elf1, hits give low values 0.988 | S. cerevisiae deletion strains, locus YKL190W, strain CNB1, hits give low values 0.998 | S. cerevisiae deletion strains, locus YKR001C, strain vps1, hits give low values 1.02 | S. cerevisiae deletion strains, locus YKR026C, strain gcn3, hits give low values 1 | S. cerevisiae deletion strains, locus YKR091W, strain srl3, hits give low values 0.994 | S. cerevisiae deletion strains, locus YLL001W, strain dnm1, hits give low values 0.981 | S. cerevisiae deletion strains, locus YLL026W, hits give low values 0.989 | S. cerevisiae deletion strains, locus YLL041C, strain sdh2, hits give low values 1.01 | S. cerevisiae deletion strains, locus YLR027C, strain aat2, hits give low values 0.985 | S. cerevisiae deletion strains, locus YLR039C, strain RIC1, hits give low values 1 | S. cerevisiae deletion strains, locus YLR058C, strain SHM2, hits give low values 1.01 | S. cerevisiae deletion strains, locus YLR102C, strain apc9, hits give low values 1.02 | S. cerevisiae deletion strains, locus YLR113W, strain HOG1, hits give low values 1.05 | S. cerevisiae deletion strains, locus YLR221C, strain rsa3, hits give low values 0.975 | S. cerevisiae deletion strains, locus YLR258W, strain gsy2, hits give low values 0.992 | S. cerevisiae deletion strains, locus YLR262C, strain YPT6 (second series), hits give low values 0.998 | S. cerevisiae deletion strains, locus YLR262C, strain YPT6, hits give low values 1.03 | S. cerevisiae deletion strains, locus YLR268W, strain sec22, hits give low values 1.01 | S. cerevisiae deletion strains, locus YLR320W, strain mms22, hits give low values 0.984 | S. cerevisiae deletion strains, locus YLR330W, strain CHS5, hits give low values 1 | S. cerevisiae deletion strains, locus YLR342W, strain FKS1 (second series), hits give low values 1 | S. cerevisiae deletion strains, locus YLR342W, strain FKS1, hits give low values 0.994 | S. cerevisiae deletion strains, locus YLR357W, strain rsc2, hits give low values 0.938 | S. cerevisiae deletion strains, locus YLR370C, strain arc18, hits give low values 0.994 | S. cerevisiae deletion strains, locus YLR371W, strain rom2, hits give low values 1.02 | S. cerevisiae deletion strains, locus YLR384C, strain iki3, hits give low values 1 | S. cerevisiae deletion strains, locus YLR418C, strain cdc73, hits give low values 1.01 | S. cerevisiae deletion strains, locus YML016C, strain PPZ1, hits give low values 1.01 | S. cerevisiae deletion strains, locus YML032C, strain rad52, hits give low values 1.02 | S. cerevisiae deletion strains, locus YML120C, strain ndi1, hits give low values 1.03 | S. cerevisiae deletion strains, locus YML124C, strain tub3, hits give low values 1.01 | S. cerevisiae deletion strains, locus YMR058W, strain fet3, hits give low values 1.01 | S. cerevisiae deletion strains, locus YMR078C, strain ctf18, hits give low values 1.01 | S. cerevisiae deletion strains, locus YMR125W, strain sto1, hits give low values 0.991 | S. cerevisiae deletion strains, locus YMR129W, hits give low values 1.01 | S. cerevisiae deletion strains, locus YMR205C, strain PFK2, hits give low values 0.973 | S. cerevisiae deletion strains, locus YMR223W, strain ubp8, hits give low values 1.02 | S. cerevisiae deletion strains, locus YMR231W, strain pep5, hits give low values 0.988 | S. cerevisiae deletion strains, locus YMR263W, strain SAP30, hits give low values 1.01 | S. cerevisiae deletion strains, locus YMR307W, strain GAS1, hits give low values 1.02 | S. cerevisiae deletion strains, locus YNL067W, strain RPL9B, hits give low values 1.01 | S. cerevisiae deletion strains, locus YNL071W, strain lat1, hits give low values 1.01 | S. cerevisiae deletion strains, locus YNL128W, strain TEP1, hits give low values 1.02 | S. cerevisiae deletion strains, locus YNL183C, strain NPR1, hits give low values 0.973 | S. cerevisiae deletion strains, locus YNL209W, strain ssb2, hits give low values 0.986 | S. cerevisiae deletion strains, locus YNL233W, strain BNI4, hits give low values 1 | S. cerevisiae deletion strains, locus YNL248C, strain rpa49, hits give low values 1.03 | S. cerevisiae deletion strains, locus YNL250W, strain rad50, hits give low values 1.01 | S. cerevisiae deletion strains, locus YNL271C, strain bni1, hits give low values 1.02 | S. cerevisiae deletion strains, locus YNL298W, strain CLA4, hits give low values 1.04 | S. cerevisiae deletion strains, locus YNL307C, strain MCK1, hits give low values 1.04 | S. cerevisiae deletion strains, locus YNL322C, strain KRE1 (second series), hits give low values 0.963 | S. cerevisiae deletion strains, locus YNR049C, strain mso1, hits give low values 1 | S. cerevisiae deletion strains, locus YNR052C, strain pop2, hits give low values 1.01 | S. cerevisiae deletion strains, locus YOL006C, strain TOP1, hits give low values 1.04 | S. cerevisiae deletion strains, locus YOL012C, strain htz1 0.639 | S. cerevisiae deletion strains, locus YOL147C, strain pex11, hits give low values 1.01 | S. cerevisiae deletion strains, locus YOR001W, strain rrp6, hits give low values 1 | S. cerevisiae deletion strains, locus YOR061W, strain CKA2, hits give low values 1.01 | S. cerevisiae deletion strains, locus YOR069W, strain VPS5, hits give low values 0.992 | S. cerevisiae deletion strains, locus YOR070C, strain gyp1, hits give low values 0.963 | S. cerevisiae deletion strains, locus YOR080W, strain dia2, hits give low values 0.997 | S. cerevisiae deletion strains, locus YOR083W, strain WHI5, hits give low values 0.934 | S. cerevisiae deletion strains, locus YOR106W, strain vam3, hits give low values 0.977 | S. cerevisiae deletion strains, locus YOR136W, strain idh2, hits give low values 1.02 | S. cerevisiae deletion strains, locus YOR144C, strain elg1, hits give low values 1.01 | S. cerevisiae deletion strains, locus YOR184W, strain ser1, hits give low values 1.04 | S. cerevisiae deletion strains, locus YOR231W, strain MKK1, hits give low values 1.04 | S. cerevisiae deletion strains, locus YOR265W, strain rbl2, hits give low values 0.992 | S. cerevisiae deletion strains, locus YOR270C, strain vph1, hits give low values 0.999 | S. cerevisiae deletion strains, locus YOR290C, strain snf2, hits give low values 0.988 | S. cerevisiae deletion strains, locus YOR316C, strain cot1, hits give low values 1.02 | S. cerevisiae deletion strains, locus YPL051W, strain arl3, hits give low values 0.954 | S. cerevisiae deletion strains, locus YPL078C, strain atp4, hits give low values 0.993 | S. cerevisiae deletion strains, locus YPL106C, strain sse1, hits give low values 0.922 | S. cerevisiae deletion strains, locus YPL240C, strain hsp82, hits give low values 0.994 | S. cerevisiae deletion strains, locus YPL241C, strain CIN2, hits give low values 0.999 | S. cerevisiae deletion strains, locus YPL256C, strain CLN2, hits give low values 1.05 | S. cerevisiae deletion strains, locus YPR119W, strain clb2, hits give low values 1.02 | S. cerevisiae deletion strains, locus YPR141C, strain kar3, hits give low values 1.01 | S. cerevisiae deletion strains, locus YPR163C, strain tif3, hits give low values 1.02 | S. cerevisiae deletion strains, locus YPR167C, strain met16, hits give low values 1.02 | S. cerevisiae deletion strains, strain wtn01, hits give low values 1.01 | S. cerevisiae strains, strain wild type, hits give low values 1
